# Measurements reported in the supplement of paper PMC6555819.
# Legend:
# Assay in all cases: PBM binding z-score (relative to random genomic background probes); higher = stronger binding; sequences stand for … in GC…GCGATTGACAGCGTAGAATGAAGG
# [1] = test system: FXR:RXRa (NR concentration 270 nM, RXRa partner concentration 90 nM)
# How it was run: (§1)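 Custom Agilent 4×180K protein-binding microarrays carried double-stranded probes. Their 34-nt variable regions held direct-repeat seeds, single-nucleotide variants, half-site ablations and random human genomic background sequences. Arrays were incubated 1 h with ligand-free nuclear receptor dimers in PBS pH 7.4, 2% milk, 0.02% Triton X-100, 1 mM DTT, 0.2 mg/mL BSA and 0.4 mg/ml salmon testes DNA. Antibodies against each partner (one per run) detected binding, and scanned fluorescence was regression-normalized. Binding z-scores use random background probes as reference.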
# [2] = test system: LXRa:RXRa (NR concentration 270 nM, RXRa partner concentration 90 nM)
# How it was run: as §1
# [3] = test system: LXRa homodimer (NR concentration 270 nM)
# How it was run: as §1
# [4] = test system: LXRb:RXRa (NR concentration 270 nM, RXRa partner concentration 90 nM)
# How it was run: as §1
# [5] = test system: LXRb homodimer (NR concentration 270 nM)
# How it was run: as §1
# [6] = test system: PPARa:RXRa (NR concentration 270 nM, RXRa partner concentration 90 nM)
# How it was run: as §1
# [7] = test system: PPARg:RXRa (NR concentration 180 nM, RXRa partner concentration 90 nM)
# How it was run: as §1
# [8] = test system: PPARg:RXRa 270nM:90nM, anti-RXR (NR concentration 270 nM, RXRa partner concentration 90 nM)
# How it was run: as §1
# [9] = test system: PPARg:RXRa 30nM:10nM, anti-RXR (NR concentration 30 nM, RXRa partner concentration 10 nM)
# How it was run: as §1
# [10] = test system: PPARg:RXRa 90nM:30nM, anti-RXR (NR concentration 90 nM, RXRa partner concentration 30 nM)
# How it was run: as §1
# [11] = test system: PPARg:RXRa DBDmut IVT, anti-RXR (DBD mutation: RXRa K156A/R161A, NR concentration 270 nM, RXRa partner concentration 90 nM)
# How it was run: as §1
# [12] = test system: PPARg:RXRa IVT, anti-PPARg (NR concentration 270 nM, RXRa partner concentration 90 nM)
# How it was run: as §1
# [13] = test system: PPARg DBDmut:RXRa IVT, anti-PPARg (DBD mutation: PPARg1 K132A/R137A, NR concentration 270 nM, RXRa partner concentration 90 nM)
# How it was run: as §1
# [14] = test system: PPARg DBDmut IVT, anti-PPARg (DBD mutation: PPARg1 K132A/R137A, NR concentration 270 nM)
# How it was run: as §1
# [15] = test system: PPARg homodimer (NR concentration 180 nM)
# How it was run: as §1
# [16] = test system: PXR:RXRa (NR concentration 270 nM, RXRa partner concentration 90 nM)
# How it was run: as §1
# [17] = test system: PXR homodimer (NR concentration 270 nM)
# How it was run: as §1
# [18] = test system: RARa:RXR (NR concentration 270 nM, RXRa partner concentration 90 nM)
# How it was run: as §1
# [19] = test system: RARa homodimer (NR concentration 270 nM)
# How it was run: as §1
# [20] = test system: RARb:RXRa (NR concentration 270 nM, RXRa partner concentration 90 nM)
# How it was run: as §1
Sequence,PBM binding z-score [1],PBM binding z-score [2],PBM binding z-score [3],PBM binding z-score [4],PBM binding z-score [5],PBM binding z-score [6],PBM binding z-score [7],PBM binding z-score [8],PBM binding z-score [9],PBM binding z-score [10],PBM binding z-score [11],PBM binding z-score [12],PBM binding z-score [13],PBM binding z-score [14],PBM binding z-score [15],PBM binding z-score [16],PBM binding z-score [17],PBM binding z-score [18],PBM binding z-score [19],PBM binding z-score [20]
TCGAGTAGATTACCAATGGGGCATTCAGCTTTCT,-0.309,-0.307,-0.306,0.0449,-0.399,-0.126,-0.221,-0.0351,0.935,0.435,0.795,-0.396,-0.19,-0.114,-0.291,-0.345,-0.382,-0.208,-0.677,-0.295
ATTGAAAGGTCGACGAGGTGAGTATACACCGTTT,4.73,3.32,0.465,2.94,0.545,4.55,3.33,3.53,1.38,2.5,0.761,2.3,1.58,1.35,1.78,3.19,0.959,3.86,0.685,4.05
CTCAAAAGGTCGTGCTCAGGTGAGTATACCAAAC,5.46,4.03,0.165,3.42,0.129,4.98,3.14,3.85,0.896,2.75,1.02,2.03,0.582,0.851,1.51,3.24,0.288,4.2,0.127,4.03
TATAGTTGGTCAAAGGTCACACACTCGAAATGCG,5.81,6.08,3.62,5.5,2.11,6.7,11.4,9.75,9.43,10.9,2.28,6.4,1.87,3.69,4.52,6.04,1.29,6.91,2.66,5.04
CCTAGATGGTCAAGGTCACACACGCTATAGGTAC,4.6,3.62,2.05,3.69,0.665,4.2,3.13,3.56,1.34,2.46,1.66,3.08,1.08,0.88,3.58,4.21,2.09,4.57,2.52,4.29
TAGCATAGGTCATGGGCCAGTATACCACGCGAAC,6.75,5.37,0.897,4.03,0.148,5.98,5.56,5.31,2.04,4.24,0.625,2.53,0.682,0.0731,2.07,3.23,-0.144,4.27,0.528,4.41
CCGACAGGGGCATAAGGTTACCATAAGCCAGCCC,0.857,2.05,-0.0589,1.1,-1.11,1.9,1.11,0.825,-0.159,0.389,-0.166,0.15,-1.21,-1.04,0.637,0.688,-0.195,1.93,-0.124,2.11
CTCGAAAGGTCGTGCTCAGGTGAGTATTCCAAAC,5.42,3.85,0.158,3.32,0.259,4.52,2.26,3.47,0.582,1.86,0.897,1.51,0.28,0.396,1.7,3.33,0.16,4.06,0.262,3.76
GCTATTAGTTGACAGGGCAACCGAATGATTCTCG,-0.301,-0.298,-0.0236,-0.0105,-0.293,0.0349,0.532,0.626,-0.199,0.442,0.297,0.029,0.0418,0.353,0.467,-0.171,0.105,-0.228,0.00268,0.489
AGAACGAGGGCACGCTGAGTTGATGGCAGAGTAG,0.805,0.828,-0.81,0.0668,-1.05,2.22,2.22,1.63,0.228,1.27,4.26,3.81,0.605,-0.669,0.179,1.13,-0.226,0.999,-0.371,2.38
CAGCCTAGGTCAGGGCCAGCATAGGAGGAACGTT,1.52,0.758,-0.392,0.314,-1.18,1.98,0.816,1.02,-0.543,0.19,1.28,1.44,-0.858,-1.51,0.398,0.0493,-0.664,0.806,-0.366,3.37
TCTATTAGTTGATTAGGGCAGCCGAAACAGCGGA,0.608,0.627,0.0696,0.52,0.663,1.01,0.0121,1.92,3.66,2.93,1.91,1.17,1.45,0.97,0.935,0.355,0.226,0.394,0.461,0.624
ATATGTAGGTTAAGGGTCACTCAGGTTGGTTCGC,4.78,4.46,1.96,4.27,1.2,6.85,11.8,10.2,10.8,11.2,7.97,8.15,1.94,2.59,3.56,5.09,1.94,6.1,2.24,3.95
CCGACGGGGGCATAAGGTTACCATAAGCCAGCCC,3.27,4.13,0.249,4.27,3.6,3.87,2.48,3.54,1.17,2.82,1.29,2.29,0.647,0.997,1.67,2.75,0.496,3.93,0.379,2.86
